PubChem BioAssay (EPA / NIEHS)
Inconclusive results are not listed. Active and inactive are the calls of the source. The calls were made as follows: active = hit-call score of the fitted dose curve at least 0.9, where 1 is the maximum; inconclusive = response in the unintended direction; inactive = score below 0.9.

Assays:
[1] = TOX21_p53_BLA_p2_viability: Viability Assessment in the Tox21 HCT-116 p53 Agonism Beta-lactamase Assay, Phase 2 (AID 2283591);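 also: compound exposure lasted 16 h at 37 °C; actives lower the ATP signal meaning cytotoxicity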
Summary of the method: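 Cytotoxicity readout: CellTiter-Glo ATP luminescence, 30 min at room temperature, after the beta-lactamase read. Cells were HCT116 exposed 16 h at 37C to compounds pin-transferred at 217-fold dilution from DMSO stocks.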

[2] = target: Cellular tumor antigen p53 (Homo sapiens) (UniProt P04637); experiment: TOX21_p53_BLA_p2_ratio: Tox21 HCT-116 p53 Agonism Beta-lactamase Assay, Ratio, Phase 2 (AID 2283592)
Sequence of Cellular tumor antigen p53 (Homo sapiens) (P04637 whole entry, looked up): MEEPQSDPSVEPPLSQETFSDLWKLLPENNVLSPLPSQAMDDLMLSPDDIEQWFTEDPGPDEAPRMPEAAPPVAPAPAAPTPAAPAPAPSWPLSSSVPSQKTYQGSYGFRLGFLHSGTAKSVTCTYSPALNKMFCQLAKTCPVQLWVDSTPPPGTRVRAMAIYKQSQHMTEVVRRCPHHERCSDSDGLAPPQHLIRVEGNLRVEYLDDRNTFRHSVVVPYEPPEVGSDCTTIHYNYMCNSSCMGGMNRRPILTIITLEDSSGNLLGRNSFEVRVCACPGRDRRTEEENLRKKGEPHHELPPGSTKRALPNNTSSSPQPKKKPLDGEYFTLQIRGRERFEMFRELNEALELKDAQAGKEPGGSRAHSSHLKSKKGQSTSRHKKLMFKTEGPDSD
Summary of the method: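 Ratio endpoint: beta-lactamase cleavage of CCF4-AM, blue (460 nm) over green (530 nm). HCT116 reporter line; 16 h treatment, 37C; substrate 2 h RT.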

[3] = target: Cellular tumor antigen p53 (Homo sapiens) (UniProt P04637); experiment: TOX21_p53_BLA_p3_ratio: Tox21 HCT-116 p53 Agonism Beta-lactamase Assay, Ratio, Phase 3 (AID 2283596)
Summary of the method: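 Cells were seeded at 4000/well, rested 5 h at 37C, then dosed with DMSO compound solutions (217-fold dilution) for 16 h. CCF4-AM substrate was loaded for 2 h at room temperature, and the 460/530 nm emission ratio was fitted for gain of signal versus DMSO.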

[4] = target: Cellular tumor antigen p53 (Homo sapiens) (UniProt P04637); experiment: TOX21_p53_BLA_p5_ratio: Tox21 HCT-116 p53 Agonism Beta-lactamase Assay, Ratio, Phase 5 (AID 2283599)
Summary of the method: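 Beta-lactamase reporter ratio (blue 460 nm over green 530 nm, 405 nm excitation) after 2 h CCF4-AM loading, in HCT-116 cells exposed 16 h at 37 C to compounds pinned at 217-fold dilution. Increases relative to DMSO baseline scored.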

[5] = target: Cellular tumor antigen p53 (Homo sapiens) (UniProt P04637); experiment: TOX21_p53_BLA_p4_ratio: Tox21 HCT-116 p53 Agonism Beta-lactamase Assay, Ratio, Phase 4 (AID 2283601)
Summary of the method: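 Signal is the blue/green (460nm/530nm) ratio of cleaved versus uncleaved CCF4-AM substrate, read after 2 h substrate loading. Cells were HCT116 carrying the p53-responsive beta-lactamase reporter, dosed 16 h at 37C, 5% CO2; CellTiter-Glo measured in parallel.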

[6] = TOX21_p53_BLA_p5_viability: Viability Assessment in the Tox21 HCT-116 p53 Agonism Beta-lactamase Assay, Phase 5 (AID 2283600)
Summary of the method: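 Luciferase-coupled ATP quantitation of cells treated for 16 h (37C, 5% CO2) with test chemicals delivered in DMSO via a 217-fold dilution; 4000 cells/well; reagent incubated 30 min at room temperature before luminescence reading.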

[7] = TOX21_p53_BLA_p4_viability: Viability Assessment in the Tox21 HCT-116 p53 Agonism Beta-lactamase Assay, Phase 4 (AID 2283597);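 also: hits lower the luminescence signal meaning cytotoxicity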
Summary of the method: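 Cytotoxicity was inferred from loss of CellTiter-Glo luminescence. HCT116 cells had been dosed with compounds after 5 h plating, incubated 16 h at 37C and 5% CO2, and exposed to the CCF4-AM substrate for 2 h.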

Measured: outcome

CC(C(=O)O)c1ccc2c(c1)[nH]c1ccc(Cl)cc12 (stereo unspecified)
not listed: [6] | [7]
inactive: all other assays above

CC(=C(CCOP(=O)(O)O)SC(=O)c1ccccc1)N(C=O)Cc1cnc(C)nc1N
not listed: [6] | [7]
inactive: all other assays above

COC(=O)CCCCCCCCC(=O)OC
not listed: [6] | [7]
inactive: all other assays above

Cc1cc2c(OCC(CNC(C)(C)C)OC(=O)c3ccccc3)cccc2[nH]1 (stereo unspecified)
inactive: [1] | [2] | [3] | [6]

O=C(O)c1ccc[n+]([O-])c1
not listed: [4] | [7]
inactive: all other assays above

CC(=O)Nc1ccc(C(=O)O)cc1
not listed: [4] | [7]
inactive: all other assays above

Cc1cccc(Br)c1
not listed: [6] | [7]
inactive: all other assays above

O=C(NC(Cc1cc(=O)[nH]c2ccccc12)C(=O)O)c1ccc(Cl)cc1 (stereo unspecified)
inactive: [1] | [2] | [3] | [5]

O=S(=O)(O)CCN1CCN(CCO)CC1
not listed: [4] | [7]
inactive: all other assays above

O=C1c2ccccc2C(=O)C1c1ccc(Cl)cc1
inactive: [1] | [2] | [3] | [6]

CCCCOCCOC(=O)COc1cc(Cl)c(Cl)cc1Cl
inactive: [1] | [2] | [7]

CC(C)CCCC(C)CCCC(C)CCCCC(C)CCCC(C)CCCC(C)C (stereo unspecified)
not listed: [4] | [7]
inactive: all other assays above

O=[N+]([O-])c1cccc(S(=O)(=O)NCCNS(=O)(=O)c2cccc([N+](=O)[O-])c2)c1
not listed: [4] | [7]
inactive: all other assays above

O=C(Cl)c1ccccc1[N+](=O)[O-]
inactive: [1] | [2] | [3] | [6]

CC(C)NC[C@@H](O)COc1ccc(CC(N)=O)cc1
inactive: [1] | [2] | [3] | [5]

CN(CC1(C)CCCO1)S(=O)(=O)c1ccc(Cl)c(S(N)(=O)=O)c1 (stereo unspecified)
not listed: [4] | [7]
inactive: all other assays above

O=C(CCCN1CCN2CCCC2C1)c1ccc(F)cc1 (stereo unspecified)
inactive: [1] | [2] | [7]
